# Test results reported in PubChem BioAssay.
# Values joined by “and” are separate entries in the source; they are usually repeats but may differ in a detail not shown here. Identical values can stand only once. Active and inactive are the calls of the source.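 Rule for the calls, unless noted: active = thallium flux through the channel raised or lowered by more than 3 SD from vehicle-only wells, actives on both sides; inactive = the rest.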
# Columns and labels:
# [1] = stimulators of nuclear beta-catenin in C2C12, primary screen, imaging, WNT3A-conditioned medium, mouse C2C12, NPC library (AID 1117326; in the data active = nuclear beta-catenin stimulation mostly above about 4.2%, no sharp cut-off; inactive = mostly below about 10%); conditions: stronger effect = higher value
# [2] = stimulators of insulin release from INS-1E, primary screen, cell-based, 5 mM glucose, NPC library (AID 1117329;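 active = compound raises insulin release from rat beta cells at 5 mM glucose, no numeric limit stated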); conditions: rat INS-1E insulin secretion, at 10 µM, stronger effect = higher value
# [3] = growth inhibition of GSK3B-pretreated HCT116 cells – cell-based, CellTiter-Glo, 0.2 to 20 µM (AID 1117336;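 active = compounds lowering colon cancer cell viability after pretreatment blocking the GSK3B kinase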); conditions: HCT116 viability after GSK3B inhibitor, at 20 µM, stronger effect = higher value
# [4] = inhibition of endothelial tube formation, primary screen, imaging, VEGF stimulated, CD31 staining, tube area, NPC library (AID 1117340;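 active = compound that reduces growth-factor-driven endothelial tube area in a mixed cell culture, no cutoff stated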); conditions: VEGF-stimulated ADSC/ECFC co-culture, at 10 µM, stronger effect = higher value
# [5] = glucagon-like peptide 1 release enhancers, primary assay, NCI-H716 cell line, NPC library (AID 1117341;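 active = compound raises GLP1 secretion from the human gut endocrine cells, with no numeric limit stated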); conditions: NCI-H716 cells, at 10 µM, stronger effect = higher value
# [6] = HCT116 colon cancer cell growth inhibition, primary screen, CellTiter-Glo luminescence, NPC library (AID 1117342;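 active = compounds that lower survival of HCT116 colon cancer cells in the luminescence readout, no numeric limit stated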); conditions: at 20 µM (top of the series)
# [7] = CellTiter-Glo luminescent readout of SW480 viability loss, NPC library primary (AID 1117343;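 active = compounds that lower viability of the colon cancer cells in the luminescence readout, with no numeric limit stated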); conditions: CellTiter-Glo luminescence; at 20 µM (top of the series)
# [8] = decreased DLD-1 cellular survival, CellTiter-Glo luminescent readout, NPC compound collection, primary HTS (AID 1117346;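 active = compounds that lower survival of DLD-1 colon cancer cells in the luminescence readout, no cutoff given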); conditions: DLD-1 viability, CellTiter-Glo luminescence; at 20 µM (top of the series)
# [9] = target: 6-phosphogluconate dehydrogenase, decarboxylating (Homo sapiens) (UniProt P52209); assay: 6PGD enzyme inhibitors, primary screen, biochemical, human, recombinant enzyme, NADPH absorbance (AID 1159550;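 active = at least 20% inhibition of 6-phosphogluconate dehydrogenase activity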); conditions: recombinant 6PGD, NADPH absorbance 341 nm; at 10 µM; stronger effect = higher value
# Chain of 6-phosphogluconate dehydrogenase, decarboxylating (Homo sapiens) (P52209 whole entry, looked up): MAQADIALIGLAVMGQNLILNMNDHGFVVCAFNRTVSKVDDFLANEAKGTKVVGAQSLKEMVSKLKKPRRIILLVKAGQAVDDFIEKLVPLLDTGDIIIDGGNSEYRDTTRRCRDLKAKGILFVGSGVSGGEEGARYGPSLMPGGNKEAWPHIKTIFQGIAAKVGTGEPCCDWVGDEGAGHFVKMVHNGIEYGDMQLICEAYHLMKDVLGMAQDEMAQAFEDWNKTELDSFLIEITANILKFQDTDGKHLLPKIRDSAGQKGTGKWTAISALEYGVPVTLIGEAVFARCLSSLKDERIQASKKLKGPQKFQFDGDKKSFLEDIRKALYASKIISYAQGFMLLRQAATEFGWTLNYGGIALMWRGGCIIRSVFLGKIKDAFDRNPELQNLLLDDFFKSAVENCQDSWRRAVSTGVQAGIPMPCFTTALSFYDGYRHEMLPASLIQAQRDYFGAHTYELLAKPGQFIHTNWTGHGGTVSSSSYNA
# [10] = modulation of C. elegans fzo-1 (AID 1259413; call rule not given here;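 note: fzo-1 mutant C. elegans worms in liquid wells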); conditions: C. elegans fzo-1 modulator screen, mean read-out; stronger effect = higher value
# [11] = differential killing of epithelial or mesenchymal cells, primary screen, imaging, PC-3E GFP, TEM4-18 mCherry, co-culture (AID 1345086;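 active = compounds killing one labelled cell type while sparing the other, by normalised counts and ratio limits, not self-fluorescent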;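 for all read-outs here: cells exposed to compound for 72 h before imaging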;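 for red/green cell ratio (normalised): normalised mesenchymal count divided by normalised epithelial count so high means epithelial killing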); conditions: imaging cell counts, at 1 µM; for red/green cell ratio (normalised): actives lie on both sides, counts scaled to control wells, 1 = unselective
# [12] = survival rescue of mitochondrial mutant cells in low glucose, primary screen, MELAS cybrids, Rieske KO mouse fibroblasts, CellTiter-Glo (AID 1508586;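 active = mean z-score across replicates of 1.96 or higher in either the MELAS or the Rieske mutant cell line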;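 note: z relative to plate mean and SD of compound and empty wells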)
# [13] = target: NAD(+) hydrolase SARM1 (Homo sapiens) (UniProt Q6SZW1); assay: SARM1 TIR NADase inhibitors, cell lysate, NAD-Glo luminescence (AID 1508614;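 active = compound whose remaining NAD level is above about 45 nM, limit read from the data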;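 note: higher remaining NAD means stronger inhibition of SARM1 NADase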); conditions: SAM-TIR HEK293T lysate NADase, at 1 µM, stronger effect = higher value
# Chain of NAD(+) hydrolase SARM1 (Homo sapiens) (Q6SZW1 whole entry, looked up, the tested form may be a part): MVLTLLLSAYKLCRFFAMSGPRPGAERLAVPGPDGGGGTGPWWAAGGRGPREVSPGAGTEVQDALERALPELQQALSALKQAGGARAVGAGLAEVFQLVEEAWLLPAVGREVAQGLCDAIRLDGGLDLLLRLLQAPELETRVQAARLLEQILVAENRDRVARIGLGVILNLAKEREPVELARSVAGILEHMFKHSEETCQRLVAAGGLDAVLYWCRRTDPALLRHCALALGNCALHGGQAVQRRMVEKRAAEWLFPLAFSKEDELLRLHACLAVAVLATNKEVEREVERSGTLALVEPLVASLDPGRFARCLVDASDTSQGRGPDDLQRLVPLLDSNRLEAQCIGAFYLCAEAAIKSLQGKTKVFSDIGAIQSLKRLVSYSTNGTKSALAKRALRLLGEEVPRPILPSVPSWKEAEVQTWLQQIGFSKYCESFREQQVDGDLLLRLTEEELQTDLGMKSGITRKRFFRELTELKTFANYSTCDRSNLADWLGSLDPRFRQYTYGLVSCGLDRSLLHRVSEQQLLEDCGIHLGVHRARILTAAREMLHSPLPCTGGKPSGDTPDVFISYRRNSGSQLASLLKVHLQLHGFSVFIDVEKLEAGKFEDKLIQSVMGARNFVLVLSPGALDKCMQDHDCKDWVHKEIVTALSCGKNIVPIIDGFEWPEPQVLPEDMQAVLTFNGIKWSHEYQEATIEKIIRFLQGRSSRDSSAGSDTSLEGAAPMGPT
# [14] = target: Mitogen-activated protein kinase 7 (Homo sapiens) (UniProt Q13164); assay: ERK5 transactivation activators in reporter cells, primary screen, cell-based, HTS (AID 1508626;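 active = luciferase signal above three times the same-plate solvent-only control wells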;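 note: luciferase driven by Gal4-ERK5 fusion binding five Gal4 sites before minimal TATA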); conditions: HeLa Gal4-ERK5 transactivation, 18 h, at 5 µM, stronger effect = higher value
# Chain of Mitogen-activated protein kinase 7 (Homo sapiens) (Q13164 whole entry, looked up, the tested form may be a part): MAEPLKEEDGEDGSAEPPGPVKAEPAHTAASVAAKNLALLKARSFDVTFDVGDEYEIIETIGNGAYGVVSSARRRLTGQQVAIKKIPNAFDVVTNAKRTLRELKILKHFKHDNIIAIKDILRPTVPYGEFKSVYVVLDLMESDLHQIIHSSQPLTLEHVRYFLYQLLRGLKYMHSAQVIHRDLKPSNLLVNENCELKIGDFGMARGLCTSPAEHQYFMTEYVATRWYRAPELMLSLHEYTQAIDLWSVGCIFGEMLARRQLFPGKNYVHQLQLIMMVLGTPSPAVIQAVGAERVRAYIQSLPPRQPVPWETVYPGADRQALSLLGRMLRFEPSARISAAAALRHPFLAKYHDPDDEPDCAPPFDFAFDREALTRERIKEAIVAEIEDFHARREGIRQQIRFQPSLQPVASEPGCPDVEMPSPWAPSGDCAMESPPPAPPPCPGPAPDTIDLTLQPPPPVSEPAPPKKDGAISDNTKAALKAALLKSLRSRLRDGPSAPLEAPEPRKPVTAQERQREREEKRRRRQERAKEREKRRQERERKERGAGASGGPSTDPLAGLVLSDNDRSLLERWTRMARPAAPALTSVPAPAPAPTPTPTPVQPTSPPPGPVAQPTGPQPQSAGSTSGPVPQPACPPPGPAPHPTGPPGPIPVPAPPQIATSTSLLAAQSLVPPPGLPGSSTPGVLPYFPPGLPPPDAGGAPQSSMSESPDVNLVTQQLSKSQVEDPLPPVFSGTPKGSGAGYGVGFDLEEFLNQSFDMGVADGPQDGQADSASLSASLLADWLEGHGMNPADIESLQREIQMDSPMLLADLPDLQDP
# [15] = ICB984 medulloblastoma cell growth inhibition, synergistic combos for chromothripsis tumors, cisplatin or BGB combos (AID 1671451; call rule not given here;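 note: cells exposed for 96 hours before readout; 0% = vehicle DMSO and 100% = killing by high DMSO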); conditions: ICB984 medulloblastoma cells, drug combinations, stronger effect = higher value
# F380Y = assay: modulators of BK channel variants, profiling panel, selectivity assay, cell-based, U2OS BacMam, thallium flux, beta subunits (AID 1259406); conditions: at 30 µM;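 note: initial slope of Thallos dye fluorescence rise after thallium is added; log ratio against the mean of 0.3% DMSO vehicle wells on the same plate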
# F380Y/beta1 = assay: as above; conditions: at 30 µM
# F380Y/beta2Delta = assay: as above; conditions: at 30 µM
# [16] = sensitizers of A549 cells to miR-34 induction, primary screen, imaging, A549 dox-inducible miR-34, nuclei and caspase counts (AID 1347080;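 active = compounds whose cell count with miR-34 switched on is under 0.7 times the count with it off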); conditions: A549 miR-34 inducible, Hoechst nuclei count, 48 h
# [17] = measured here: epithelial PC-3E GFP cell survival
# [18] = measured here: mesenchymal TEM4-18 mCherry cell survival
# [19] = MELAS cybrid survival, CellTiter-Glo 48 h, stronger effect = higher value
# [20] = Rieske KO mouse fibroblast survival, CellTiter-Glo 72 h
# [21] = measured here: 5 uM single agent, at 5 µM
# [22] = stronger effect = lower value, cell number ratio, induced over uninduced
# [23] = measured here: relative caspase fold change +Dox/-Dox
# [24] = measured here: total cells with miR-34 induction, stronger effect = lower value
# [25] = measured here: total cells without miR-34 induction
smiles,measurement,setting,value
CC1COc2c(N3CCN(C)CC3)c(F)cc3c(=O)c(C(=O)O)cn1c23 (configuration not stated),nuclear beta-catenin stimulation,[1]; at 10 µM,-0.3% (inactive)
same,nuclear beta-catenin stimulation,"[1]; stimulation, at 2 µM",-0.9%
same,insulin secretion stimulation,[2],3.4% (inactive)
same,viability decrease,[3],14.4% (inactive)
same,tube area decrease,[4],-15.9% (inactive)
same,GLP1 secretion stimulation,[5],2.5% (inactive)
same,inhibition of viability,[6],0.4% (inactive)
same,viability decrease (inhibition),[7],-9.6% (inactive)
same,viability decrease (inhibition),[8],-8.7% (inactive)
same,inhibition,[9],0.495% (inactive)
same,mean signal,[10],237 (inactive)
same,red/green cell ratio (normalised),[11],0.96 (inactive) and 1.29 (inactive)
same,normalised cell number,[11]; [17],1.1 and 0.91
same,normalised cell number,[11]; [18],1.06 and 1.18
same,z-score,[12]; [19],-0.837 (inactive) and -0.951 (inactive) and -0.349 (inactive)
same,z-score,[12]; [20],-0.0297 and -0.43 and -0.633
same,remaining NAD,[13],10 nM (inactive)
same,luciferase signal,[14],60 AU (inactive)
same,inhibition,"[15]; BGB IC20 combo, at 0.005 µM",-17.9% and -25.7% and 9.81%
same,inhibition,"[15]; BGB IC40 combo, at 0.005 µM",-33.2% and -21.8% and -24%
same,inhibition,"[15]; BGB IC40 combo, at 0.05 µM",-26.1% and 10.2% and -18.3%
same,inhibition,[15]; at 0.5 µM,-27.6% (inactive) and 4.56% (inactive) and -22.5% (inactive)
same,inhibition,"[15]; cisplatin combo, at 0.05 µM",-29.6% and 10.2% and -23%
same,inhibition,"[15]; cisplatin combo, at 0.5 µM",-35.8% and -11.2% and -26.4%
same,inhibition,"[15]; cisplatin combo, at 5 µM",-56.5% and 3.02% and -28.7%
same,inhibition,[15]; [21],-20% and 15.7% and -1.17%
same,log fold change Tl+ flux,F380Y,0.0183 (inactive)
same,log fold change Tl+ flux,F380Y/beta1,-0.00501 (inactive)
same,log fold change Tl+ flux,F380Y/beta2Delta,0.0472 (inactive)
COc1c(N2CCNC(C)C2)c(F)cc2c(=O)c(C(=O)O)cn(C3CC3)c12 (configuration not stated),nuclear beta-catenin stimulation,[1]; at 10 µM,0.7% (inactive)
same,nuclear beta-catenin stimulation,"[1]; stimulation, at 2 µM",2.5%
same,insulin secretion stimulation,[2],-1.15% (inactive)
same,viability decrease,[3],6.2% (inactive)
same,tube area decrease,[4],-12.3% (inactive)
same,GLP1 secretion stimulation,[5],-2.4% (inactive)
same,inhibition of viability,[6],25.9% (inactive)
same,viability decrease (inhibition),[7],-16.2% (inactive)
same,viability decrease (inhibition),[8],-9.8% (inactive)
same,inhibition,[9],-4.88% (inactive)
same,mean signal,[10],254 (inactive)
same,red/green cell ratio (normalised),[11],0.98 (inactive) and 0.92 (inactive)
same,normalised cell number,[11]; [17],1.12 and 1.14
same,normalised cell number,[11]; [18],1.11 and 1.05
same,fold change,[16]; [22],0.968 (inactive) and 0.875 (inactive)
same,fold change,[16]; [23],1.74 and 1.47 and 1.16
same,cell count,[16]; [24],10600 and 11400 and 9660
same,cell count,[16]; [25],10900 and 13100 and 11000
same,z-score,[12]; [19],0.506 (inactive) and 0.393 (inactive)
same,z-score,[12]; [20],-0.687 and -0.598
same,remaining NAD,[13],10 nM (inactive)
same,luciferase signal,[14],72 AU (inactive)
same,inhibition,"[15]; BGB IC20 combo, at 0.005 µM",6.38% and 0.318%
same,inhibition,"[15]; BGB IC40 combo, at 0.005 µM",-11.2% and -13.7%
same,inhibition,"[15]; BGB IC40 combo, at 0.05 µM",-11.7% and 20.2%
same,inhibition,[15]; at 0.5 µM,-18.4% (inactive) and -24.4% (inactive)
same,inhibition,"[15]; cisplatin combo, at 0.05 µM",-15.7% and 18%
same,inhibition,"[15]; cisplatin combo, at 0.5 µM",-12.4% and -7.73%
same,inhibition,"[15]; cisplatin combo, at 5 µM",-26.5% and -51.5%
same,inhibition,[15]; [21],-2.69% and -3.52%
same,log fold change Tl+ flux,F380Y,-0.00177 (inactive)
same,log fold change Tl+ flux,F380Y/beta1,-0.0535 (inactive)
same,log fold change Tl+ flux,F380Y/beta2Delta,-0.045 (inactive)
CC1(C)O[C@@H]2[C@@H](CO[C@@]3(COS(N)(=O)=O)OC(C)(C)O[C@@H]23)O1,nuclear beta-catenin stimulation,[1]; at 10 µM,-1.6% (inactive)
same,nuclear beta-catenin stimulation,"[1]; stimulation, at 2 µM",0.6%
same,insulin secretion stimulation,[2],-0.2% (inactive)
same,viability decrease,[3],-4.2% (inactive)
same,tube area decrease,[4],14.7% (inactive)
same,GLP1 secretion stimulation,[5],-0.1% (inactive)
same,inhibition of viability,[6],-8.2% (inactive)
same,viability decrease (inhibition),[7],-0.9% (inactive)
same,viability decrease (inhibition),[8],-7.1% (inactive)
same,inhibition,[9],5.76% (inactive)
same,mean signal,[10],229 (inactive)
same,red/green cell ratio (normalised),[11],1.43 (inactive)
same,normalised cell number,[11]; [17],1.11
same,normalised cell number,[11]; [18],1.58
same,fold change,[16]; [22],0.931 (inactive) and 0.874 (inactive)
same,fold change,[16]; [23],1.93 and 6.61
same,cell count,[16]; [24],9480 and 11800
same,cell count,[16]; [25],10200 and 13500
same,z-score,[12]; [19],0.776 (inactive)
same,z-score,[12]; [20],0.627
same,remaining NAD,[13],10 nM (inactive)
same,luciferase signal,[14],24 AU (inactive)
same,log fold change Tl+ flux,F380Y,-0.00202 (inactive)
same,log fold change Tl+ flux,F380Y/beta1,0.0196 (inactive)
same,log fold change Tl+ flux,F380Y/beta2Delta,0.0184 (inactive)
